Each structure is given as a SMILES string. Unmarked numbers belong to inactive results. For some of these results: Potency and affinity values are given separately. The source made the active and inactive calls. Unless noted, the rule behind the calls is not given here.

A short description of test [1]: antimalarial activity against Dd2 strain (AID 2302;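 active = growth inhibition above 50% at the single 2 µM test dose, taken to imply half-maximal potency below 2 µM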;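 note: 0% = DMSO untreated growth and 100% = chloroquine plus artemisinin killed control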). The conditions noted are these: P. falciparum Dd2 in RBCs, LDH growth readout, 72 h; at 2 µM; stronger effect = higher value.
Test [2] can be described thus: HepG2 cytotoxicity, primary screen, cytotoxicity control for P. falciparum antimalarial project, cell-based, ATP luminescence (AID 2303;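 active = inhibition above 50%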;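 note: 0% = DMSO wells and 100% = digitonin-killed cells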). The conditions noted are these: HepG2 viability, 24-48 h, at 10 µM, stronger effect = higher value.
Test [3] concerns the target L-lactate dehydrogenase (Plasmodium falciparum (isolate CDC / Honduras)) (UniProt Q27743). Description: PfLDH activity inhibition – cell lysate, 3D7 strain, counter-screen for P. falciparum growth inhibition project (AID 2304).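 Note: 0% = vehicle and 100% = reference inhibitor.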 The conditions noted are these: P. falciparum 3D7 crude extract, LDH APAD/NBT absorbance; at 2 µM; stronger effect = higher value.
A short description of test [4]: inhibition of 3D7 malaria parasite growth – strain 3D7 (AID 2306).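 Note: 0% = DMSO wells and 100% = chloroquine plus artemisinin control wells.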 The conditions noted are these: P. falciparum 3D7 erythrocytic growth, LDH absorbance, 72 h; at 2 µM; stronger effect = higher value.
Test [5] deals with Calcium-dependent protein kinase 1 (Plasmodium falciparum (isolate 3D7)) (UniProt P62344). Kind of test: PfCDPK1 kinase inhibitors, biochemical, TCAMS library (AID 1159585; cut-off not given, nearly all actives have IC50 up to about 0.98 µM;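 note: inhibitors leave more ATP so luminescence rises with inhibition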). The note with it: recombinant PfCDPK1, Kinase-Glo ATP depletion luminescence. (In Kinase-Glo more light means more ATP remaining.)
Sequence of Calcium-dependent protein kinase 1 (Plasmodium falciparum (isolate 3D7)) (P62344 whole entry, looked up): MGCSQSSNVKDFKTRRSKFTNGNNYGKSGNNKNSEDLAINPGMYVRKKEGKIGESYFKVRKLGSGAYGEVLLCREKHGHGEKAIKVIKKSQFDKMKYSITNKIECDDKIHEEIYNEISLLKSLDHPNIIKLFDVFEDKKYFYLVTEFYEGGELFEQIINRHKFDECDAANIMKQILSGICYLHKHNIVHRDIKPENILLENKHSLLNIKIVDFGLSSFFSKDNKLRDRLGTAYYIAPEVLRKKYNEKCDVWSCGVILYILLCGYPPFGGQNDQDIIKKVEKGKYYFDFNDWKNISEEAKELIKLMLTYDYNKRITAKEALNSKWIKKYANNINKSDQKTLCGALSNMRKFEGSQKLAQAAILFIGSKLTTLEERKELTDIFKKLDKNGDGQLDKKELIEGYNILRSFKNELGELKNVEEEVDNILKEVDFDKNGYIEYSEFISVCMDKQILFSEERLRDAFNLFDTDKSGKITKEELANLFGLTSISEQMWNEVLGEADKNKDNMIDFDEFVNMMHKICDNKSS
In test [6] the target is Plasmodium falciparum protein kinase 6 (PK6, PF3D7_1337100) (UniProt Q8IDW1). Kind of test: PfPK6 kinase inhibitors, biochemical, TCAMS library (AID 1159586). The note with it: recombinant PfPK6, Kinase-Glo ATP depletion luminescence.
Sequence of Plasmodium falciparum protein kinase 6 (PK6, PF3D7_1337100) (Q8IDW1 1-305): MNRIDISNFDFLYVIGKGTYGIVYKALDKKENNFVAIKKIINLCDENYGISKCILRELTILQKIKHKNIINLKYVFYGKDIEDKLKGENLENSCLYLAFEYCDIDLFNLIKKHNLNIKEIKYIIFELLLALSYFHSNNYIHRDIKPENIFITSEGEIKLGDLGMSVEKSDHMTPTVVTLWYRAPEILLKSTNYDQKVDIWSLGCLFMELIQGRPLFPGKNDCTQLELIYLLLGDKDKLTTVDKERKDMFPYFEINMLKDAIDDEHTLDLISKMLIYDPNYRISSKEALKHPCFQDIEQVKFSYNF
Test [7] has as its target Protein kinase 7 (PK7), Plasmodium falciparum 3D7 (PF3D7_0213400) (UniProt Q7YTF7). Kind of test: inhibition of Plasmodium PK7 catalytic activity – biochemical, TCAMS antimalarial set, Kinase-Glo luminescence (AID 1159587). The note with it: recombinant PfPK7, Kinase-Glo ATP depletion luminescence.
In test [8] the target is Calcium-dependent protein kinase 4 (Plasmodium falciparum (isolate 3D7)) (UniProt Q8IBS5). Kind of test: PfCDPK4 kinase inhibitors, biochemical, TCAMS library (AID 1159588; cut-off not given, nearly all actives have IC50 up to about 0.91 µM). The note with it: recombinant PfCDPK4, Kinase-Glo ATP depletion luminescence.
Sequence of Calcium-dependent protein kinase 4 (Plasmodium falciparum (isolate 3D7)) (Q8IBS5 whole entry, looked up): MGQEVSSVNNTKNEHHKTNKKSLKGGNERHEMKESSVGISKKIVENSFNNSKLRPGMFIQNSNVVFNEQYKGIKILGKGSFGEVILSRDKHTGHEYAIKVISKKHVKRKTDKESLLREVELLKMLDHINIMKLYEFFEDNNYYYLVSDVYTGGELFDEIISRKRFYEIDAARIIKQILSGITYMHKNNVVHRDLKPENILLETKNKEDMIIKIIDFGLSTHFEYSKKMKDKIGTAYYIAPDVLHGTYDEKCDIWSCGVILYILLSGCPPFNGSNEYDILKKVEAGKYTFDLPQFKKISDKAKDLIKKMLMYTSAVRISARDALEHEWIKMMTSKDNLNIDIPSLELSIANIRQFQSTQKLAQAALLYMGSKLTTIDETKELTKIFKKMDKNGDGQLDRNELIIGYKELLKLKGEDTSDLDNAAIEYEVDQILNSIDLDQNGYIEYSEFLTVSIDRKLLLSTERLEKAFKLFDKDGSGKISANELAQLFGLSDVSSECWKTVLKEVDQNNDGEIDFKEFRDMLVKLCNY

Sequence of Protein kinase 7 (PK7), Plasmodium falciparum 3D7 (PF3D7_0213400) (Q7YTF7 1-343): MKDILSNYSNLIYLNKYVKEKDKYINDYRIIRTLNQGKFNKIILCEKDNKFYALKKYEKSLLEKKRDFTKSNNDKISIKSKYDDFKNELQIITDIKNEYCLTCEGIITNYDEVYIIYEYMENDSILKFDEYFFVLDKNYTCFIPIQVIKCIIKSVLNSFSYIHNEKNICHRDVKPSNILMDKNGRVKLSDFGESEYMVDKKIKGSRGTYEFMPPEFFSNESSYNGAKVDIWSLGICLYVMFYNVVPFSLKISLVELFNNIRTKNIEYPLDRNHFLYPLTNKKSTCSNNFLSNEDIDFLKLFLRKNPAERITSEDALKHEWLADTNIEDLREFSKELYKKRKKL
Sequence of L-lactate dehydrogenase (Plasmodium falciparum (isolate CDC / Honduras)) (Q27743 whole entry, looked up): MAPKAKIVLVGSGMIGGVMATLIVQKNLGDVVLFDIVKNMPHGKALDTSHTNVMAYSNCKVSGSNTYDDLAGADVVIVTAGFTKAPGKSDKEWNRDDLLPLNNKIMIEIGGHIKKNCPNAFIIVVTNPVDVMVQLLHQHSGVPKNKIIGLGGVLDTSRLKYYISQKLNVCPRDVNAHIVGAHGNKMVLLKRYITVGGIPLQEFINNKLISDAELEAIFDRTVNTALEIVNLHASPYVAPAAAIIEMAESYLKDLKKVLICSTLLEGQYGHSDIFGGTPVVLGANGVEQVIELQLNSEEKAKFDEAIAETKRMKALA

The term inhibition denotes the drop in the measured response relative to a control, in per cent. On to `COc1cc(F)c2nccc([C@@H](O)CN3CCC(NCc4ccc5c(n4)NC(=O)CS5)CC3)c2c1`, for which the values for the growth inhibition in test [1] and in test [4] were 25% and 103% (active), respectively. Moreover, the inhibition in test [2] was 23%; in test [3] it was -4%. Further, the result in test [5], in test [6], in test [7] and in test [8] was inactive.

Turning to `CC(=O)N(C)c1ccc(C(=O)Nc2cccc(-c3cccc(-c4nc5c(C)cccc5[nH]4)c3)c2)cc1`, the growth inhibition in test [1] was 30%; in test [4], 89% (active). The inhibition in test [2] was 11%; in test [3], -2%. Also, the outcome in test [5], in test [6], in test [7] and in test [8] was inactive.

Consider `Cc1ccc2c(OCCN3CCC(Cc4cc5c(cc4F)OCC(=O)N5)CC3)cc(F)cc2n1`, for which the growth inhibition in test [1] was 71% (active); in test [4], 100% (active). In addition, the inhibition in test [2] is 27%; in test [3], 3%. The result in test [5], in test [6], in test [7] and in test [8] was inactive.

For `Cc1cc(N[C@@H](CC(C)C)C(=O)NCCOc2ccccc2)nc(NCCc2ccccc2)n1`, the growth inhibition in test [1] is 29%; in test [4], 94% (active). Besides, the inhibition was 13% in test [2] and -1% in test [3]. The result in test [5], in test [6], in test [7] and in test [8] was inactive.

Turning to `Cc1nc2nc(N)nc(N)c2c(C)c1Cc1cccc(C(F)(F)F)c1`, the growth inhibition is 23% in test [1] and 89% (active) in test [4]. In addition, the inhibition was 65% (active) in test [2] and -2% in test [3]. The result in test [5], in test [6], in test [7] and in test [8] was inactive.

Regarding `CN(C)c1ccc(OCCCCCCOc2ccccc2)cc1`, the growth inhibition is 68% (active) in test [1] and 85% (active) in test [4]. Also, the figures for the inhibition in test [2] and in test [3] were -7% and -5%, respectively. The result in test [5], in test [6], in test [7] and in test [8] was inactive.

On to `Cc1ccc(C(=O)Nc2ccc(Cl)c(N3CCN(CCc4ccccc4)CC3)c2)cc1`, for which the growth inhibition in test [1] was 14%; in test [4] it was 90% (active). Also, the inhibition in test [2] is 17%; in test [3], -7%. Besides, the outcome in test [5], in test [6], in test [7] and in test [8] was inactive.

For `Cn1nc(C(F)(F)F)c(-c2ccc(Br)cc2)c1NC(=O)Nc1ccc(F)cc1F`, the growth inhibition in test [1] and in test [4] was 99% (active) each time. In addition, the inhibition is 16% in test [2] and 0% in test [3]. Moreover, the outcome in test [5], in test [6], in test [7] and in test [8] was inactive.

Regarding `CN1CCCN(c2ccnc3cc4c(cc23)N(C(=O)c2ccc(C(F)(F)F)cc2)CC4)CC1`, the growth inhibition was 63% (active) in test [1] and 101% (active) in test [4]. Moreover, the inhibition is 10% in test [2] and 1% in test [3]. The outcome in test [5], in test [6], in test [7] and in test [8] was inactive.

Regarding `COc1ccc(O)c(C(=O)c2cc(C(=O)NC3CCCCC3)c(=O)n(C3CCCCC3)c2)c1`, the growth inhibition in test [1] is 62% (active); in test [4], 99% (active). Moreover, the inhibition in test [2] is 8%; in test [3], 3%. Besides, the result in test [5], in test [6], in test [7] and in test [8] was inactive.

For the compound `COc1cc(Nc2ncc3c(C)nc(-c4cc5ccccc5[nH]4)n3n2)cc(OC)c1OC`, the growth inhibition in test [1] is 65% (active); in test [4] it was 91% (active). For the same compound, the inhibition in test [2] is 19%; in test [3] it was 7%. Moreover, the outcome in test [5], in test [6], in test [7] and in test [8] was inactive.

With `O=C(Nc1cc(F)cc(F)c1)NC1CCN(CCCCCNC(=O)[C@@H]2C[C@H]2c2ccc(Cl)c(Cl)c2)CC1`, the growth inhibition was 6% in test [1] and 102% (active) in test [4]. For the same compound, the inhibition in test [2] is 49%; in test [3], 6%. Further, the result in test [5], in test [6], in test [7] and in test [8] was inactive.

On to `CN1CCN(c2cc(NC(=O)c3ccc(-c4ccc(C#N)cc4)cc3)ccc2Cl)CC1`, for which the growth inhibition was 94% (active) in test [1] and 101% (active) in test [4]. For the same compound, the results for the inhibition in test [2] and in test [3] were 29% and -5%, respectively. The outcome in test [5], in test [6], in test [7] and in test [8] was inactive.

`Cc1cc(N[C@@H](Cc2ccccc2)C(=O)NCCc2ccccc2)nc(NCc2ccccc2C)n1`: the growth inhibition in test [1] is 85% (active); in test [4] it was 99% (active). The inhibition in test [2] is 37%; in test [3], -2%. Also, the outcome in test [5], in test [6], in test [7] and in test [8] was inactive.

For `COc1ccc2nccc(N3C[C@H]4C[C@@H]3CN4CCNCc3ccc4c(n3)NC(=O)CS4)c2n1`, the growth inhibition in test [1] was 0%; in test [4], 99% (active). The inhibition was 21% in test [2] and 1% in test [3]. Also, the result in test [5], in test [6], in test [7] and in test [8] was inactive.

On to `O=C(Nc1ccc(F)c(F)c1)c1ccc(CN2CCCN(Cc3cccc(F)c3)CC2)cc1`, for which the growth inhibition was 12% in test [1] and 83% (active) in test [4]. The inhibition was 51% (active) in test [2] and -6% in test [3]. Further, the result in test [5], in test [6], in test [7] and in test [8] was inactive.

Regarding `CCN(CC)CCN(Cc1ccc(-c2ccc(C(F)(F)F)cc2)cc1)C(=O)Cn1c(CCc2cccc(F)c2F)nc(=O)c2cc(C)ccc21`, the growth inhibition in test [1] was 43%; in test [4], 95% (active). Besides, the inhibition was 19% in test [2] and 0% in test [3]. The outcome in test [5], in test [6], in test [7] and in test [8] was inactive.

Take `COc1cccc(C(=O)Nc2ccc(Nc3nc(C)cc(N(C)C)n3)cc2)c1`: the growth inhibition was 33% in test [1] and 92% (active) in test [4]. For the same compound, the inhibition in test [2] is 1%; in test [3] it was -2%. Further, the result in test [5], in test [6], in test [7] and in test [8] was inactive.

`CCC(CC)n1c(COC)cc2c3c(N)nc(N)nc3ccc21`: the growth inhibition in test [1] is 0%; in test [4], 95% (active). In addition, the results for the inhibition in test [2] and in test [3] were 71% (active) and -4%, respectively. The outcome in test [5], in test [6], in test [7] and in test [8] was inactive.

With `CC(C)(CNC(=O)/C=C/c1ccc(Cl)c(Cl)c1)CNc1cc(=O)c2ccccc2[nH]1`, the figures for the growth inhibition in test [1] and in test [4] were 29% and 96% (active), respectively. The inhibition in test [2] was -4%; in test [3], 0%. Further, the outcome in test [5], in test [6], in test [7] and in test [8] was inactive.

(Values after PubChem BioAssay.)
